The source made the active and inactive calls.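 Rule for the calls: active = relative activity ratio in the reporter plus Dax-1 wells above 5 or under 0.1 at any tested dose; inactive = ratio stays between 0.1 and 5 at every dose.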

The test can be described thus: DAX1 inhibitors in Gal4 CAT reporter cells – cell-based, CAT activity, absorbance, powder samples, DAX1 inhibitor project, dose response (AID 624301). Particulars: HEK293 Gal4-DAX1 CAT reporter, ELISA absorbance, CAT reporter alone; at 100 µM (top of the series). On the technique in general: ELISA stands for enzyme-linked immunosorbent assay.

`Cn1c(=O)n(C)c2cc(C(=O)Nc3ccc4c(c3)OCCO4)ccc21`: the relative activity ratio, higher = derepression is 0.59 (active).

Take `Cn1c(=O)n(C)c2cc(C(=O)Nc3ccc4c(c3)OCO4)ccc21`: the relative activity ratio, higher = derepression was 0.92 (active).

Source of the values: PubChem BioAssay AID624301 (The Scripps Research Institute Molecular Screening Center, 2012).
